{"source": "PubChem BioAssay (NCATS)", "note": "Inconclusive results are not listed. Entries that show only a call come without a potency. The source made the active and inactive calls. Calls follow the shape of the dose curve; as a rule, active = well fitted inhibition curve with a large enough effect; inconclusive = small, poorly fitted or top-dose-only effect; inactive = flat fitted curve, though single readings scatter."}
{"target": "Ubiquitin carboxyl-terminal hydrolase 1 (Homo sapiens) (UniProt O94782)", "sequence (O94782 whole entry, looked up)": "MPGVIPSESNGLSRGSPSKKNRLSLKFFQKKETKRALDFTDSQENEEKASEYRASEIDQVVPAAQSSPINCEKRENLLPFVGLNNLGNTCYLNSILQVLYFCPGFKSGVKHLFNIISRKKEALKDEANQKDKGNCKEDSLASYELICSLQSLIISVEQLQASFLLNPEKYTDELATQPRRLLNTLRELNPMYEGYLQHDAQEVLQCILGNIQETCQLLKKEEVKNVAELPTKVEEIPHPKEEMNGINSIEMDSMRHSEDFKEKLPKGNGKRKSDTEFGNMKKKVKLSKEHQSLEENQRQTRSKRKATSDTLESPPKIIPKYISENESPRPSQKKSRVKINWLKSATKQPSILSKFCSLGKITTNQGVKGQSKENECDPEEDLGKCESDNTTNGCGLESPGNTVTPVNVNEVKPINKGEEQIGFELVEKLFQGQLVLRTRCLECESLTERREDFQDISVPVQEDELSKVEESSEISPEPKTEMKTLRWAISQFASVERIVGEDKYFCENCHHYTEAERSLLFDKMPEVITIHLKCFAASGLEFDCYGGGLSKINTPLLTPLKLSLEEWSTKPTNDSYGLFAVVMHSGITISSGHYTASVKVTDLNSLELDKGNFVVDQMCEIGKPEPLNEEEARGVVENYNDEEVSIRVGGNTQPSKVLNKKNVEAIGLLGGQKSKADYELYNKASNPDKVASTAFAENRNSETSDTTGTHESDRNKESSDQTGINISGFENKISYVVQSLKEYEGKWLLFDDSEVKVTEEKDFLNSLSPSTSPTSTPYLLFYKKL", "assay": "Inhibitors of USP1/UAF1: Pilot qHTS (AID 504865);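 also: rhodamine fluorescence freed from ubiquitin-rhodamine substrate followed over time; top concentration of the series differs between compounds; nearly all actives have a fitted effect of over 35% in size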", "conditions": "purified USP1/UAF1, Ub-rhodamine cleavage fluorescence; series mostly up to 114 µM", "how_it_was_run": "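Enzyme-free wells gave the negative control, while test wells held 1nM USP1/UAF1 preincubated with compound for 15 min at room temperature. Ub-Rho at 150nM final started the reaction, and fluorescence at 480/540 nm was recorded kinetically.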"}
{"molecule": "COc1ccc(Cc2cnc(N)nc2N)cc1OC", "Potency": "inactive"}
{"molecule": "Cc1ccsc1C(=CCCN1CCC[C@@H](C(=O)O)C1)c1sccc1C", "Potency": "inactive"}
{"molecule": "NS(=O)(=O)c1cc(C2(O)NC(=O)c3ccccc32)ccc1Cl", "note": "(configuration not stated)", "Potency": "inactive"}
{"molecule": "COc1ccccc1Oc1c(NS(=O)(=O)c2ccc(C(C)(C)C)cc2)nc(-c2ncccn2)nc1OCCO", "Potency": "inactive"}
{"molecule": "CC(N)CCCC(C)(C)O", "note": "(configuration not stated)", "Potency": "inactive"}
{"molecule": "NCC1CCC(C(=O)Oc2ccc(CCC(=O)O)cc2)CC1", "note": "(configuration not stated)", "Potency": "inactive"}
{"molecule": "Cn1c(=O)c2c(ncn2CCO)n(C)c1=O", "Potency": "inactive"}
{"molecule": "CC(C)c1cc2c(cc1S(=O)(=O)O)[C@@]1(C)CCC[C@@](C)(C(=O)O)[C@@H]1CC2", "Potency": "inactive"}
{"molecule": "C[C@@H](N)C(=O)O", "Potency": "inactive"}
{"molecule": "CCN(CC)CCc1nc(-c2ccccc2)no1", "Potency": "inactive"}
{"molecule": "NS(=O)(=O)c1ccc(NC(=O)CCC(=O)O)cc1", "Potency": "inactive"}
{"molecule": "NC(=O)c1ccc([N+](=O)[O-])cc1Cl", "Potency": "inactive"}
{"molecule": "CNc1c2c(nn1C)CCCC2", "Potency": "inactive"}
{"molecule": "O=C(NCN1CCOCC1)c1cnccn1", "Potency": "inactive"}
{"molecule": "CCCCCCCCCCOc1cc2c(=O)c(C(=O)OCC)c[nH]c2cc1OCC", "Potency": "inactive"}
{"molecule": "CN/C(=C\\[N+](=O)[O-])NCCSCc1csc(CN(C)C)n1", "Potency": "inactive"}
{"molecule": "O=C(Cn1ccnc1[N+](=O)[O-])NCCO", "Potency": "inactive"}
{"molecule": "CCN(CC)S(=O)(=O)c1ccc(C(=O)O)cc1", "Potency": "inactive"}
{"molecule": "CCOc1cc(NC(C)=O)ccc1C(=O)OC", "Potency": "inactive"}
{"molecule": "O=C(O)CCC(=O)O", "Potency": "inactive"}
{"molecule": "C1CCN2C[C@@H]3C[C@@H](CN4CCCC[C@@H]34)[C@H]2C1", "Potency": "inactive"}
{"molecule": "CCS(=O)(=O)CCn1c([N+](=O)[O-])cnc1C", "Potency": "inactive"}
